{"source": "PubChem BioAssay (NCATS)", "note": "Records with an inconclusive call do not appear. Calls of active or inactive are those of the source. Calls follow the shape of the dose curve; as a rule, active = well fitted inhibition curve with a large enough effect; inconclusive = small, poorly fitted or top-dose-only effect; inactive = flat fitted curve, though single readings scatter. Where a SMILES comes first, the peptide text is derived from it. Bridges are numbered along the chain shown (N, C = ends). [ ]: non-standard residue; d: D form. NMeY = CN[CH](Cc1ccc(O)cc1)C(=O)O"}
{"system": "HEK293", "test": "Cytotoxic Profiling of Annotated Libraries Using Quantitative High-Throughput Screening (AID 1296008); also: nearly all actives have a fitted effect of over 60% in size; also: potency is read from the fitted curve at half-maximal effect; as to max response: % is scaled to controls: 0 for no effect and ±100 for the full control effect", "conditions": "Five cell lines viability, CellTiter-Glo ATP luminescence, 48-72 h; max response: active compounds read low", "summary_of_the_method": "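Compounds were pin-transferred onto cells and incubated 48 or 72 hr at 37 degree Celsius, 95% humidity. CellTiter-Glo was added, plates sat 10 min at room temperature, then ATP-coupled luminescence was imaged as the viability read-out.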"}
{"molecule": "C=C(C(=O)O)C1CCC2(C)CCCC(C)(O)C2C1", "note": "(centres undefined)", "max response": "-4.4% (inactive)"}
{"molecule": "NC[C@@](O)(c1ccc(Cl)cc1)c1ccc(-c2cn[nH]c2)cc1", "Potency": "5.8 µM (active)"}
{"molecule": "CC1=C(C(=O)O[C@@H]2O[C@H](COC3OCC(O)C(O)C3O)[C@@H](O)[C@H](O)[C@H]2O)C(C)(C)CCC1", "note": "(some centres undefined)", "max response": "-9.72% (inactive)"}
{"molecule": "Cc1[nH]c2ccccc2c1C1=C(NCCc2ccc(F)cc2)C(=O)N(C)C1=O", "max response": "-22.2% (inactive)"}
{"molecule": "COC(=O)C1=CO[C@@H](O[C@@H]2O[C@H](CO)[C@@H](O)[C@H](O)[C@H]2O)[C@H]2[C@@H]1C=C[C@@]21C=C([C@H](C)O)C(=O)O1", "max response": "-5.88% (inactive)"}
{"molecule": "COC(=O)N[C@@H](C)CNc1nccc(-c2cn(C(C)C)nc2-c2cc(Cl)cc(NS(C)(=O)=O)c2F)n1", "Potency": "11.6 µM (active)"}
{"molecule": "O=C1CCC(c2ccccc2)(C2CCN(Cc3ccc(I)cc3)CC2)C(=O)N1", "note": "(centres undefined)", "Potency": "18.4 µM (active)"}
{"molecule": "C=C(C)C(=O)OC1C(OC(C)=O)/C(C=O)=C\\CC/C(CO)=C/C2OC(=O)C(=C)C21", "note": "(centres undefined)", "Potency": "5.63 µM (active)"}
{"molecule": "NCc1ccc(Nc2ncc(F)c(Nc3ccccc3)n2)cc1", "Potency": "20.6 µM (active)"}
{"molecule": "Cn1nnc(-c2ccc(-c3ccc(N4C[C@H](CO)OC4=O)cc3F)cn2)n1", "Potency": "4.11 µM (active)"}
{"molecule": "O=C(C(c1ccccc1)c1ccccc1)N1CCN(CC(O)COc2cccc3ncccc23)CC1", "note": "(centres undefined)", "Potency": "6.51 µM (active)"}
{"molecule": "O=C1NC(=O)C(c2cn(-c3ccccc3)nc2-c2ccc(F)cc2)N1", "note": "(centres undefined)", "max response": "-6.53% (inactive)"}
{"molecule": "CC(Oc1cc(-n2cnc3ccc(CN4CCN(C)CC4)cc32)sc1C(N)=O)c1ccccc1C(F)(F)F", "note": "(centres undefined)", "Potency": "1.3 µM (active)"}
{"molecule": "C[C@@H]1C[C@H]2O[C@@H]2/C=C\\C=C\\C(=O)Cc2c(Cl)c(O)cc(O)c2C(=O)O1", "Potency": "0.0873 µM (active)"}
{"molecule": "COc1ccc(-c2cnc3ccc(NCc4ccc(S(N)(=O)=O)cc4)nn23)cc1OC", "max response": "-0.271% (inactive)"}
{"molecule": "COc1cc(O)c2c(c1)C1=C[C@H](O)[C@@H](O)C[C@]1(C)OC2=O", "outcome": "inactive"}
{"molecule": "COc1c(Nc2ncc(Cl)c(N[C@H]3[C@@H](C(N)=O)[C@@H]4C=C[C@H]3C4)n2)ccc2c1CC[C@@H](N1CCOCC1)CC2", "Potency": "3.66 µM (active)"}
{"molecule": "C[C@@H]1O[C@@H](O[C@H]2[C@H](O[C@H]3CC[C@@]4(C)C(CC[C@]5(C)C4C=C[C@]46OC[C@@]7(CCC(C)(C)C[C@H]74)[C@@H](O)C[C@]65C)[C@]3(C)CO)O[C@H](CO)[C@@H](O)[C@@H]2O[C@@H]2O[C@H](CO)[C@@H](O[C@@H]3O[C@@H](C)[C@H](O)[C@@H](O)[C@H]3O)[C@H](O)[C@H]2O)[C@H](O)[C@H](O)[C@H]1O", "note": "(some centres undefined)", "Potency": "3.9 µM (active)"}
{"molecule": "COC(=O)C12C(=O)C(C)=C(O)C1(C)C(C)=CC1C3(CO)CCC(O)C(C)(C)C3CCC12C", "note": "(centres undefined)", "max response": "1.96% (inactive)"}
{"molecule": "CC(C)=C/C=C\\[C@H](C)[C@H]1CC[C@]2(C)C[C@@H]3C(C)=CC(=O)C3/C(CO)=C\\C[C@@H]12", "note": "(some centres undefined)", "max response": "-20.2% (inactive)"}
{"molecule": "CCC(C)C1NC(=O)C2CCCN2C(=O)C(NC(C)=O)C(C)OC(=O)C(Cc2ccc(OC)cc2)N(C)C(=O)C2CCCN2C(=O)C(C(C)C)NC1=O", "note": "(centres undefined) (Ac-TPIVP[NMeY](Me); ester 1-C; configuration not given here)", "max response": "-18.8% (inactive)"}
{"molecule": "COc1cc2occc2c(O[C@@H]2O[C@H](CO)[C@@H](O)[C@H](O)[C@H]2O)c1CCC(=O)O", "outcome": "inactive"}
{"molecule": "C=CC(C)(C)c1[nH]c2cc3c(cc2c1CC1NC(=O)C2=CCCN2C1=O)C=CC(C)(C)O3", "note": "(centres undefined)", "max response": "-27.4% (inactive)"}
{"molecule": "Nc1ccccc1N", "Potency": "17.2 µM (active)"}
{"molecule": "C=C1C(=O)O[C@@H]2C/C(C)=C\\C(=O)/C=C(\\C)[C@@H](OC(=O)/C(C)=C\\C)[C@H](O)[C@@H]12", "Potency": "1.61 µM (active)"}
{"molecule": "CC(=O)OC1CC2C3(C)CCC(OC(=O)CC(=O)O)C(C)(C)C3CCC2(C)C2(C)CCC(C3(C)CCC(=O)O3)C12", "note": "(centres undefined)", "outcome": "inactive"}
{"molecule": "C=C1C(=O)O[C@@H]2[C@H]1CCC(C)=C1CCC(=O)O[C@]12C", "Potency": "14.6 µM (active)"}
{"molecule": "Oc1ccc2nc(CN3CCC(Cc4ccccc4F)CC3)[nH]c2c1", "max response": "-10.9% (inactive)"}
{"molecule": "CC1=C2C(O)C(=O)OC(c3ccoc3)C2(C)CCC1O", "note": "(centres undefined)", "max response": "-2.84% (inactive)"}
{"molecule": "CCN(CC)c1ccc2c(O)c(C=Nc3ccc(CC(=O)O)c(-c4c5c(nc6ccccc46)CCC(C(=O)NN)C5)c3)c(=O)oc2c1", "note": "(centres undefined)", "Potency": "11.6 µM (active)"}
{"molecule": "O=C(/C=C/c1ccccc1)OC[C@]12O[C@H]1[C@@H](O)[C@@H]1C=CO[C@@H](O[C@@H]3O[C@H](CO)[C@@H](O)[C@H](O)[C@H]3O)[C@@H]12", "outcome": "inactive"}
{"molecule": "CCCCC1CCN(CCCC(=O)c2ccccc2C)CC1", "Potency": "16.4 µM (active)"}
{"molecule": "CCCC(=O)NCCc1csc(-c2ccc(Cl)cc2)n1", "Potency": "16.4 µM (active)"}
{"molecule": "O=C(c1cccc(Cl)c1F)N1CCN(Cc2cccc(Nc3nccs3)n2)CC1", "Potency": "1.03 µM (active)"}
{"molecule": "CN(C)CCCCC(=O)Nc1ccc(NC(=S)NC(=O)c2ccc(C(C)(C)C)cc2)cc1", "Potency": "6.51 µM (active)"}
{"molecule": "CC(=O)OC1/C(C)=C/C(=O)C(OC(C)=O)C(C)(C)/C=C/C(C)C(=O)C2(OC(C)=O)CC(C)C(OC(=O)c3ccccc3)C12", "note": "(centres undefined)", "max response": "-22.9% (inactive)"}
{"molecule": "CCCNc1ccc2ncc(-c3ccc4[nH]ncc4c3)n2n1", "Potency": "1.64 µM (active)"}
{"molecule": "CC(O)/C=C/C1C(C)C(O[C@@H]2O[C@H](CO)[C@@H](O)[C@H](O)[C@H]2O)C(O)CC1(C)C", "note": "(some centres undefined)", "max response": "-16.1% (inactive)"}
{"molecule": "COC1C(CO)OC(n2cnc3c(=O)[nH]cnc32)C1O", "note": "(centres undefined)", "max response": "0.852% (inactive)"}
